From PubChem BioAssay (EPA / NIEHS)
The source made the active and inactive calls. How the source made its calls: active means hit-call score of the fitted dose curve at least 0.9, where 1 is the maximum; inactive means score below 0.9.

read-out: urokinase plasminogen activator (uPA), PLAU (gene 5328); experiment: BSK_BE3C_uPA: BioMAP Diversity Plus: BE3C Assay for urokinase plasminogen activator (uPA) Biomarker Activity (AID 2283038); conditions: primary human bronchial epithelial cells; actives raise or lower the signal;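 on outcome: uPA read one day after compound addition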
Procedure: BSK_BE3C is a cell-based, multiplexed-readout assay that uses bronchial epithelial cell, a human lung primary cell, with measurements taken at 24 hours after chemical dosing in a 96-well plate.BSK_BE3CA is an assay component measured in the BSK_BE3C assay. It measures uPA antibody related to regulation of gene expression using ELISA technology.Data from the assay component BSK_BE3CA was analyzed into 1 assay endpoint. This assay endpoint, BSK_BE3CA, was analyzed with bidirectional fitting relative to DMSO as the negative control and baseline of activity. Using a type of binding reporter, gain or loss-of-signal activity can be used to understand changes in the signaling as they relate to the gene PLAU. Furthermore, this assay endpoint can be referred to as a primary readout, because this assay has produced multiple assay endpoints where this one serves a signaling function. To generalize the intended target to other relatable targets, this assay endpoint is annotated to the protease intended target family, where the subfamily is serine protease.
The levels of cell surface (or secreted, indicated by the prefix "s") biomarker endpoints were measured by ELISA. Overt cytotoxicity to cells in confluent adherent cultures (all systems other than the BT system) was assessed by measuring total protein levels using sulforhodamine B (SRB) staining in parallel cultures at the time of biomarker measurements, indicated as SRB endpoints. For proliferation assays for adherent cell types, individual cell types are cultured at sub-confluence and relative cell numbers quantified by SRB staining at time points optimized for each system (48 h: 3C and CASM3C systems; 72 h: BT and HDF3CGF systems; 96 h: SAg system). SRB was performed by staining cells with 0.1% SRB after fixation with 10% TCA and reading wells at 560 nm.Viability and proliferation of PBMC (T cells) was quantified by Alamar Blue reduction for the SAg and BT systems. For PBMC viability (referred to as PBMC Cytotoxicity within the assay endpoint names), cells were plated (75,000/well in a 96-well plate) and then chemical samples added for 1 h before addition of activators, SEB and TSST-1 (20 ng/mL final concentration each). Cells were incubated for 90 h. Then, Alamar Blue (20 uL/well) (Invitrogen, Cat DAL1100) was added for 6 h, and the plates were read with a fluorescence microplate reader at 546/580 nm (excitation/emission). For PBMC proliferation, cells were plated and activated as above but incubated for only 16 h prior to addition of Alamar Blue. Plates were read after 6 h.

Row | SMILES | outcome | AC50
1 | CCN(Cc1cccc(S(=O)(=O)O)c1)c1ccc(C(=C2C=CC(=[N+](CC)Cc3cccc(S(=O)(=O)O)c3)C=C2)c2ccccc2S(=O)(=O)[O-])cc1 | inactive | 
2 | COc1cc(C(=O)NC2CCN(C)CC2)ccc1Nc1ncc2c(n1)N(C1CCCC1)CC(F)(F)C(=O)N2C |  | 12.6 µM (active)
3 | c1ccc2n[nH]nc2c1 | inactive | 
4 | O=C1O[C@H]([C@@H](O)CO)C(O)=C1O | inactive | 
5 | O=C(O)c1ccccc1-n1cc(C(=O)O)c(=O)c2cc(Nc3c(F)cc(F)cc3Cl)c(Cl)cc21 | inactive | 
6 | CC[C@H](NC(=O)c1cc(F)ccc1NS(=O)(=O)c1cccc2cccnc12)c1ccccc1 | inactive | 
7 | CCCOC(=O)c1cc(O)c(O)c(O)c1 | inactive | 
8 | c1ccc2ccccc2c1 | inactive | 
9 | CN1C(=O)CC[C@H]1c1cccnc1 | inactive | 
10 | O=C(OCCCCCCOC(=O)c1ccccc1)c1ccccc1 | inactive | 
11 | CCCCCCCC[Si](OCC)(OCC)OCC | inactive | 
12 | CO[C@H]1/C=C/O[C@@]2(C)Oc3c(C)c(O)c4c(O)c(c(/C=N/N5CCN(C)CC5)c(O)c4c3C2=O)NC(=O)/C(C)=C\C=C\[C@H](C)[C@H](O)[C@@H](C)[C@@H](O)[C@@H](C)[C@H](OC(C)=O)[C@@H]1C | inactive | 
13 | Cc1ccc2oc(CN(Cc3ccccc3)C(=O)Nc3c(F)cc(F)cc3F)c(-c3ccc(Cl)cc3)c2c1 | inactive | 
14 | CCCCCCCCN(C)CCCCCCCC | inactive | 
15 | CN1C(=O)N(c2ccccc2Br)Cc2cnc(Nc3ccc4c(c3)OCC(CO)O4)nc21 (stereo not given) |  | 5.91 µM (active)
16 | CCCCOC(=O)CC(CC(=O)OCCCC)(OC(C)=O)C(=O)OCCCC | inactive | 
17 | CC[C@@H]1C[C@H](N(Cc2cc(C(F)(F)F)cc(C(F)(F)F)c2)C(C)=O)c2cc(C(F)(F)F)ccc2N1C(=O)OC(C)C | inactive | 
18 | CC(C)(O)c1ccc(CNC(=O)c2cccnc2Oc2ccc3nonc3c2)cc1 | inactive | 
19 | NCc1cccc(C2CCN(C(=O)c3ccc(C#Cc4ccccc4F)o3)CC2)c1 |  | 7.93 µM (active)
20 | CC(=O)N1CCN(c2ccc(OC[C@H]3CO[C@](Cn4ccnc4)(c4ccc(Cl)cc4Cl)O3)cc2)CC1 | inactive | 

Row | SMILES | outcome | AC50
21 | CCCCOC(=O)c1ccc(O)cc1 | inactive | 
22 | O=C(O)Cc1cc(I)c(Oc2ccc(O)c(I)c2)c(I)c1 | inactive | 
23 | O=c1ccc2ccccc2o1 | inactive | 
24 | C[C@]12CC[C@@H]3c4ccc(O)cc4CC[C@H]3[C@@H]1CC[C@H]2O | inactive | 
25 | CN(C)C(=O)C1(N2CCCCC2)CCN(CC[C@@]2(c3ccc(Cl)c(Cl)c3)CN(C(=O)c3ccccc3)CCO2)CC1 |  | 17.7 µM (active)
26 | CCCCCCCCCC(=O)O | inactive | 
27 | CC(C)(C)c1cc(/C=C2\SC(N)=NC2=O)cc(C(C)(C)C)c1O |  | 3.97 µM (active)
28 | CCO[Si](CCCNC(N)=O)(OCC)OCC | inactive | 
29 | O=C(O)Cn1c(=O)n(Cc2ccc(Br)cc2F)c(=O)c2ccc(Cl)cc21 | inactive | 
30 | Clc1ccccc1C(c1ccccc1)(c1ccccc1)n1ccnc1 |  | 9.81 µM (active)
31 | c1ccc(C[n+]2cccc3ccccc32)cc1 | inactive | 
32 | Clc1cc(Cl)c2c(c1)N=C1CCCCCN1C2 | inactive | 
33 | CC(C)(c1cc(Br)c(O)c(Br)c1)c1cc(Br)c(O)c(Br)c1 |  | 9.34 µM (active)
34 | C[C@]12CC[C@@H]3c4ccc(O)cc4CC[C@H]3[C@@H]1CCC2=O | inactive | 
35 | CCCCCCCCCCCO | inactive | 
36 | CCCC(=O)OCCC(C)C | inactive | 
37 | CN(C)c1ccc(C(=C2C=CC(=[N+](C)C)C=C2)c2ccc(N(C)C)cc2)cc1 |  | 1.97 µM (active)
38 | CCCCCCCCCCCCO | inactive | 
39 | O=C(Nc1ccc(Cl)cc1)Nc1ccc(Cl)c(Cl)c1 | inactive | 
40 | COc1cccc([C@H](O)C2CCN(CCc3ccc(F)cc3)CC2)c1OC | inactive | 
